Assay [1] deals with Alpha-galactosidase (Coffea arabica) (UniProt Q42656). Briefly: Counterscreen for Glucocerebrosidase Inhibitors: qHTS Assay for Coffee Bean alpha-Galactosidase at pH 4.5 (AID 957). Further: series mostly up to about 77 µM. The procedure, abridged:
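Coffee bean enzyme (2 nM) with 80 uM 4-methylumbelliferyl alpha-D-galactopyranoside in 50 mM citric acid, 0.005% Tween-20, pH 4.5, 20 min at room temperature; compounds 0.7 nM–77 uM. Stopped at pH 10, fluorescence 365/440 nm; AC50 from Hill fits.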

Assay [2] has the same target. Kind of assay: Counterscreen for Glucocerebrosidase Inhibitors: qHTS Assay for Coffee Bean alpha-Galactosidase at pH 5.9 (AID 998). The procedure, abridged: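 Green coffee bean enzyme (2 nM) with 4-methylumbelliferyl alpha-D-galactopyranoside (80 uM) in 50 mM citric acid, 0.005% Tween-20, pH 5.9, 20 min at room temperature; compounds 0.7 nM–77 uM. Stopped at pH 10, fluorescence Ex365/Em440; Hill-fit AC50.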

A short description of assay [3]: Validation screen for inhibitors of Lassa infection (AID 463096; calls by dose curve; further: potency means the concentration at half of the fitted maximal effect).
Assay [4] is described as follows: Inducers of the Endoplasmic Reticulum Stress Response (ERSR) in human glioma: Validation (AID 504836). An outline of the steps:
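Stably transfected U87-MG glioma cells carrying a GRP78-based luciferase sensor; 16 h compound incubation. Luminescence end-point read 10 min after Bright-Glo addition at room temperature.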

Assay [5] is described as follows: qHTS for Inhibitors of the Functional Ribonucleoprotein Complex (vRNP) of Lassa (LASV) Arenavirus: LASV Primary Screen - GLuc reporter signal (AID 1347082; calls by dose curve; tested in HEK293 reporter line; further: series mostly up to about 57 µM; nearly all actives have a fitted effect of over 60% in size).
Assay [6] in a line: qHTS for Inhibitors of the Functional Ribonucleoprotein Complex (vRNP) of Lassa (LASV) Arenavirus: Viability assay - alamar blue signal for LASV Primary Screen (AID 1347083; calls by dose curve; tested in HEK293 reporter line; further: series mostly up to about 57 µM; nearly all actives have a fitted effect of over 80% in size).
Assay [7] in a line: qHTS for Inhibitors of the Functional Ribonucleoprotein Complex (vRNP) of Lymphocytic Choriomeningitis Arenaviruses (LCMV): Viability assay - alamar blue signal for LCMV Primary Screen (AID 1347085; calls by dose curve; tested in HEK293 reporter line; further: series mostly up to about 57 µM; nearly all actives have a fitted effect of over 80% in size).
Assay [8] concerns the target Nucleoprotein (Lymphocytic choriomeningitis virus (strain Armstrong)) (UniProt P09992). Briefly: qHTS for Inhibitors of the Functional Ribonucleoprotein Complex (vRNP) of Lymphocytic Choriomeningitis Arenaviruses (LCMV): LCMV Primary Screen - GLuc reporter signal (AID 1347086; calls by dose curve; further: series mostly up to about 57 µM; nearly all actives have a fitted effect of over 70% in size).

Values without a mark were called inactive. Results filed as inconclusive are left out. Active and inactive are the calls of the source. Unless noted, the call rests on the fitted dose curve; in most records, active means well fitted curve in the direction sought with a large enough effect; inconclusive means small, poorly fitted or top-dose-only effect, or another doubt; inactive means no such curve, though single readings can be large; an effect the other way counts as inactive or inconclusive.

Nucleoprotein (Lymphocytic choriomeningitis virus (strain Armstrong)), sequence (P09992 whole entry, looked up): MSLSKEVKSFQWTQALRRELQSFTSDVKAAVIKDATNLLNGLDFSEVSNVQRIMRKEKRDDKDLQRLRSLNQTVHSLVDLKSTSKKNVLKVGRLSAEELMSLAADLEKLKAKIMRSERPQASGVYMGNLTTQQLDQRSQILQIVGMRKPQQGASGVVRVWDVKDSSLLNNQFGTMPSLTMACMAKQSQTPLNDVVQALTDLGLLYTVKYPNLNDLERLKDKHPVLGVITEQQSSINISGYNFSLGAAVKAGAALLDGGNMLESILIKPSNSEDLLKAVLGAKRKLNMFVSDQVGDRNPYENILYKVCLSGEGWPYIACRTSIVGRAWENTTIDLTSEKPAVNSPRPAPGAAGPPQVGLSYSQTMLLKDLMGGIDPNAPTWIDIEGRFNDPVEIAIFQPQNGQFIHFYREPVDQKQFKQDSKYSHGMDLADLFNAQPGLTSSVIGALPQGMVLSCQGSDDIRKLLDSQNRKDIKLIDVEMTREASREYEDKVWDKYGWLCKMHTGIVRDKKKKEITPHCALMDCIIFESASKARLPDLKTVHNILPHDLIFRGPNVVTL
Alpha-galactosidase (Coffea arabica), sequence (Q42656 whole entry, looked up): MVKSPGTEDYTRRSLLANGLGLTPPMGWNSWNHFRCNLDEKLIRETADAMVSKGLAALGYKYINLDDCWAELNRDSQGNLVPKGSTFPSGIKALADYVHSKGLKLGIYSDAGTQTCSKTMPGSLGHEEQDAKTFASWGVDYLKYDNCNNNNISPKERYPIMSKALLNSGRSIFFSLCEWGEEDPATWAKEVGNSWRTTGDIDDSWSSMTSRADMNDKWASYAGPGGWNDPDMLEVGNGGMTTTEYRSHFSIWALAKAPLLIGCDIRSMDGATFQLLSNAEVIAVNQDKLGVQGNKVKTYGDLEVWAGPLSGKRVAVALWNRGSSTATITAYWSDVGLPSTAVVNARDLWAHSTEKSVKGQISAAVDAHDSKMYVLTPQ

With `CC(C)NC[C@H](O)c1ccc(O)c(O)c1`, the call in assay [1], in assay [2] and in assay [4] was inactive. Also, the Potency result in assay [3], in assay [5], in assay [6], in assay [7] and in assay [8] was “inactive” each time.

Consider `Cn1cc(C(=O)OCC2CCN(CCNS(C)(=O)=O)CC2)c2ccccc21`, for which the outcome in assay [1], in assay [2] and in assay [4] was inactive. In addition, the Potency result in assay [3], in assay [5], in assay [6], in assay [7] and in assay [8] was “inactive” each time.

In the case of `COc1ccccc1N1CCN(CCCCN2C(=O)c3ccccc3C2=O)CC1`, the outcome in assay [1], in assay [2] and in assay [4] was inactive. For the same compound, the Potency entry in assay [3], in assay [5], in assay [6], in assay [7] and in assay [8] was “inactive” each time.

As for `N[C@@H](Cc1cnc[nH]1)C(=O)O`, the result in assay [1], in assay [2] and in assay [4] was inactive. The Potency result in assay [3], in assay [5], in assay [6], in assay [7] and in assay [8] was “inactive” throughout.

Consider `Nc1ccc(N2C(=O)c3ccccc3C2=O)c(Cl)c1`, for which the call in assay [1], in assay [2] and in assay [4] was inactive. Moreover, the Potency result in assay [3], in assay [5], in assay [6], in assay [7] and in assay [8] was “inactive” throughout.

For `NCCCCN`, the outcome in assay [1], in assay [2] and in assay [4] was inactive. Moreover, the Potency entry in assay [3], in assay [5], in assay [6], in assay [7] and in assay [8] was “inactive” in each case.

Consider `CN1CCN(c2nc3cc(C(F)(F)F)ccc3n3cccc23)CC1`, for which the result in assay [1], in assay [2] and in assay [4] was inactive. Moreover, the Potency entry in assay [3], in assay [5], in assay [6], in assay [7] and in assay [8] was “inactive” in each case.

In the case of `Cn1c(=O)c2[nH]c(C3CCCC3)nc2n(C)c1=O`, the call in assay [1], in assay [2] and in assay [4] was inactive. The Potency entry in assay [3], in assay [5], in assay [6], in assay [7] and in assay [8] was “inactive” throughout.

For the compound `NCCCCN=C(N)N`, the compound was classed as inactive in assay [1], in assay [2] and in assay [4]. The Potency result in assay [3], in assay [5], in assay [6], in assay [7] and in assay [8] was “inactive” each time.

With `COc1ccccc1N1CCN(CCN(C(=O)c2ccc(F)cc2)c2ccccn2)CC1`, the compound was classed as inactive in assay [1], in assay [2] and in assay [4]. Besides, the Potency result in assay [3], in assay [5], in assay [6], in assay [7] and in assay [8] was “inactive” throughout.

For `N#C/C(=C\c1c[nH]c2ccccc12)C(=O)c1ccc(O)c(O)c1`, the call in assay [1], in assay [2] and in assay [4] was inactive. Also, the Potency entry in assay [3], in assay [5], in assay [6], in assay [7] and in assay [8] was “inactive” in each case.

As to `O=c1[nH]c2ccccc2c2ccccc12`, the compound was classed as inactive in assay [1], in assay [2] and in assay [4]. The Potency result in assay [3], in assay [5], in assay [6], in assay [7] and in assay [8] was “inactive” each time.

Take `O=c1[nH]c2cc(Cl)ccc2c(O)c1-c1ccc(Oc2ccccc2)cc1`: the result in assay [1], in assay [2] and in assay [4] was inactive. Also, the Potency result in assay [3], in assay [5], in assay [6], in assay [7] and in assay [8] was “inactive” throughout.

`COc1cc2c(CCNC(C)=O)c[nH]c2cc1Cl`: the result in assay [1], in assay [2] and in assay [4] was inactive. The Potency entry in assay [3], in assay [5], in assay [6], in assay [7] and in assay [8] was “inactive” in each case.

For `N#CC(C#N)=C(N)/C(C#N)=C/c1ccc(O)cc1`, the call in assay [1], in assay [2] and in assay [4] was inactive. The Potency result in assay [3], in assay [5], in assay [6], in assay [7] and in assay [8] was “inactive” throughout.

As for `Cc1nc(N=Nc2ccc(C(=O)O)cc2)c(COP(=O)(O)O)c(C=O)c1O`, the call in assay [1], in assay [2] and in assay [4] was inactive. Besides, the Potency result in assay [3], in assay [5], in assay [6], in assay [7] and in assay [8] was “inactive” each time.

In the case of `NC(N)=NC(N)=Nc1cccc(Cl)c1`, the result in assay [1], in assay [2] and in assay [4] was inactive. Moreover, the Potency result in assay [3], in assay [5], in assay [6], in assay [7] and in assay [8] was “inactive” each time.

For `CCC(=O)N1CCN(C(=O)c2ccccc2)CC1`, the outcome in assay [1], in assay [2] and in assay [4] was inactive. Also, the Potency result in assay [3], in assay [5], in assay [6], in assay [7] and in assay [8] was “inactive” throughout.

Take `COc1cc(/C=C(\C#N)C(=O)c2ccc(O)c(O)c2)cc(I)c1O`: the call in assay [1], in assay [2] and in assay [4] was inactive. The Potency entry in assay [3], in assay [5], in assay [6], in assay [7] and in assay [8] was “inactive” in each case.

Take `COc1ccccc1N1CCN(CCCCNC(=O)c2ccc3ccccc3c2)CC1`: the call in assay [1], in assay [2] and in assay [4] was inactive. In addition, in assay [3], the Potency was 11.2 µM (active). Also, the Potency entry in assay [5], in assay [6], in assay [7] and in assay [8] was “inactive” each time.

Take `CCSC(=N)N`: the call in assay [1], in assay [2] and in assay [4] was inactive. The Potency result in assay [3], in assay [5], in assay [6], in assay [7] and in assay [8] was “inactive” each time.

As for `NCCSSCCN`, the compound was called inactive in assay [1], in assay [2] and in assay [4]. The Potency result in assay [3], in assay [5], in assay [6], in assay [7] and in assay [8] was “inactive” in each case.

Consider `C[C@H](NC(=O)/C(C#N)=C/c1ccc(O)c(O)c1)c1ccccc1`, for which the call in assay [1], in assay [2] and in assay [4] was inactive. Also, the Potency result in assay [3], in assay [5], in assay [6], in assay [7] and in assay [8] was “inactive” each time.

Consider `O=C(c1cc(O)c(O)c([N+](=O)[O-])c1)c1ccccc1F`, for which the compound was classed as inactive in assay [1], in assay [2] and in assay [4]. Also, the Potency entry in assay [3], in assay [5], in assay [6], in assay [7] and in assay [8] was “inactive” in each case.

As for `O=C(O)CC[C@@H](C(=O)O)N1C(=O)c2ccccc2C1=O`, the compound was called inactive in assay [1], in assay [2] and in assay [4]. Further, the Potency entry in assay [3], in assay [5], in assay [6], in assay [7] and in assay [8] was “inactive” in each case.

Take `N[C@@H](Cc1ccc(O)c(I)c1)C(=O)O`: the compound was classed as inactive in assay [1], in assay [2] and in assay [4]. Besides, the Potency entry in assay [3], in assay [5], in assay [6], in assay [7] and in assay [8] was “inactive” each time.

`O=c1onc2n1-c1cc(Br)ccc1OC2`: the compound was called inactive in assay [1], in assay [2] and in assay [4]. In addition, the Potency entry in assay [3], in assay [5], in assay [6], in assay [7] and in assay [8] was “inactive” throughout.

In the case of `CCCOC(=O)c1c(-c2ccccc2)nc(CC)c(C(=O)SCC)c1CCC`, the outcome in assay [1], in assay [2] and in assay [4] was inactive. The Potency entry in assay [3], in assay [5], in assay [6], in assay [7] and in assay [8] was “inactive” in each case.

These data come from PubChem BioAssay (NCATS).
